In PubChem BioAssay (NCATS):
Inconclusive results are not listed. A call without a number means that no potency is given here. Active and inactive are the calls of the source. Calls follow the shape of the dose curve; as a rule, active = well fitted inhibition curve with a large enough effect; inconclusive = small, poorly fitted or top-dose-only effect; inactive = flat fitted curve, though single readings scatter.

Each compound was assayed against Calcium and integrin-binding protein 1 (Homo sapiens) (UniProt Q99828) (assay: Primary qHTS for Identification of Calcium Integrin Binding Protein 1 (CIB1) Competitor (AID 1508620)). Conditions: CIB1-GST / FITC-alphaIIb peptide fluorescence polarization; series mostly up to 114 µM.
Summary of the method: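 Fluorescence polarization competition: GST-tagged CIB1 (1 uM final) preincubated with compound 15 min at room temperature, then FITC-labelled alphaIIb peptide (100 nM final) added. After 15 min at room temperature, polarization read at Ex 480/Em 540.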
Potency is read from the fitted curve at half-maximal effect.

Sequence of Calcium and integrin-binding protein 1 (Homo sapiens) (Q99828 whole entry, looked up): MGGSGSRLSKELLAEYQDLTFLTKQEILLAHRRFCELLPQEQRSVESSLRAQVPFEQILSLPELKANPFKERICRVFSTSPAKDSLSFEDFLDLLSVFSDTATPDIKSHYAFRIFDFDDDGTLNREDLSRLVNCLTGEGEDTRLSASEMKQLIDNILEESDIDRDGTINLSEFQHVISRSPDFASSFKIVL

SMILES | Potency
O=C(Nc1ccc(-c2nc3ccccc3[nH]2)cc1)c1ccc(C(F)(F)F)cc1 | inactive
CNc1oc(-c2cccc3ncccc23)nc1C#N | inactive
Cc1ccc(S(=O)(=O)Nc2cccc3ccc[n+](C)c23)cc1 | inactive
Cc1cc(NS(=O)(=O)c2ccc(NC(=O)Cc3ccccc3)cc2)no1 | inactive
O=C(O)c1ccc(-c2ccc3ncnc(NCC4CCCO4)c3c2)o1 (stereo not drawn) | inactive
O=C(c1ccc2c(c1)ncn2-c1cccc(C(F)(F)F)c1)N1CCCCC1 | inactive
CN(CCC1CCCO1)c1ncnc2ccc(-c3ccc4c(c3)OCO4)cc12 (stereo not drawn) | inactive
C[C@H](N)C(=O)Nc1cccc(-c2nn3c(=O)cc(N4CCNCC4)nc3s2)c1 | inactive
O=Cc1c(-c2ccccc2)no[n+]1[O-] | 50.1 µM (active)
COc1ccc(C2=Nn3c(nnc3-c3cccc(OC)c3OC)SC2)cc1OC | inactive
Nc1ccccc1C(=O)NCc1ccco1 | inactive
O=C(NCCc1nc2ccccc2n1CCOc1ccc(C(F)(F)F)cc1)C1CCCCC1 | inactive
COc1ccccc1C1=Nn2c(nnc2-c2ccccc2O)SC1 | inactive
CCOC(=O)c1ccoc1-c1ccc2ncnc(N(C)Cc3sccc3C)c2c1 | inactive
c1ccc(CN(Cc2ccccc2)Cc2nnc(-c3cc4ccccc4[nH]3)s2)cc1 | inactive
Cc1cc(NC(=O)Nc2nnc(-c3ccncc3)s2)ccc1Br | inactive
O=C(Nc1cccc(C(F)(F)F)c1)c1cccs1 | inactive
COc1cccc(C2=Nn3c(nnc3-c3cc(OC)ccc3OC)SC2)c1 | inactive
Cn1nnnc1Sc1ncnc2scc(-c3ccccc3F)c12 | inactive
CC(C)(C)OC(=O)N1CCN(c2ncc(NCc3ccc(-c4ccc(C#N)cc4)o3)cn2)CC1 | inactive
N#Cc1nc(Nc2cccc(F)c2)nc(NC2CCCC2)n1 | inactive
CC(C)(C)c1cccc(NC(=O)Nc2nnc(-c3ccncc3)s2)c1 | inactive
COc1ccc(C2Nc3ccccc3C(=O)N2Cc2cccs2)cc1COc1c(C)cccc1C (stereo not drawn) | inactive
